# About 7,900 targets were measured; listed, in parts, are those with a hit and a random draw of the rest. About 0.6% of all pairs of compound and target were hits. Unmarked numbers belong to inactive results.
# What was measured:
# Assay in all cases: log2 fold change, soluble protein after heating vs DMSO (PISA); higher = thermal stabilisation; K562 cells, 10 uM, 30 min; active = over 0.2 and 3.5 SD of the protein, either way, in both replicates (recomputed)
# bafetinib = compound: Cc1ccc(NC(=O)c2ccc(CN3CC[C@H](N(C)C)C3)c(C(F)(F)F)c2)cc1Nc1nccc(-c2cncnc2)n1 [bafetinib]
# Method in brief: (§1)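 K562 cells at 2×10^6 cells/mL were treated with 10 μM compound for 30 min. Aliquots were heated for 3 min across 48°C-58°C, pooled, and extracted in PBS with 0.5% NP-40 at 4°C; soluble protein was the supernatant after 21,000xg for 90 min. Soluble protein was quantified by TMTpro 16plex LC-MS/MS with channel sums equalised, and reported as log2 fold change in thermal stability against DMSO controls, with values from duplicates.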
# [1] = compound: Cc1cccc(CC(=O)N2CCc3c2ccc(-c2cn(C)c4ncnc(N)c24)c3F)n1
# Method in brief: as §1
# nilotinib = compound: Cc1cn(-c2cc(NC(=O)c3ccc(C)c(Nc4nccc(-c5cccnc5)n4)c3)cc(C(F)(F)F)c2)cn1 [nilotinib]
# Method in brief: as §1
# [2] = compound: Cc1nc(Nc2n[nH]c3c2CN(C(=O)N[C@H](CN(C)C)c2ccccc2)C3(C)C)c2sccc2n1
# Method in brief: as §1
# dasatinib = compound: Cc1nc(Nc2ncc(C(=O)Nc3c(C)cccc3Cl)s2)cc(N2CCN(CCO)CC2)n1 [dasatinib]
# Method in brief: as §1
# [3] = compound: Cc1ncc(-c2ccnc(Nc3ccc(S(C)(=O)=O)cc3)n2)n1C(C)C
# Method in brief: as §1
# [4] = compound: Cn1cc(-c2ccc3c(c2)CCN3C(=O)Cc2cccc(C(F)(F)F)c2)c2c(N)ncnc21
# Method in brief: as §1
# [5] = compound: Cn1cc(-c2ccc3nnc(C(F)(F)c4ccc5ncccc5c4)n3n2)cn1
# Method in brief: as §1
# tipifarnib = compound: Cn1cncc1[C@@](N)(c1ccc(Cl)cc1)c1ccc2c(c1)c(-c1cccc(Cl)c1)cc(=O)n2C [tipifarnib]
# Method in brief: as §1
# mubritinib = compound: FC(F)(F)c1ccc(/C=C/c2nc(COc3ccc(CCCCn4ccnn4)cc3)co2)cc1 [mubritinib]
# Method in brief: as §1
# [6] = compound: NC(=O)Nc1cc(-c2cccc(F)c2)sc1C(=O)N[C@H]1CCCNC1
# Method in brief: as §1
# [7] = compound: NC(=O)c1cnc(N[C@@H]2CCCC[C@@H]2N)nc1Nc1cccc(-n2nccn2)c1
# Method in brief: as §1
# [8] = compound: NC1(c2ccc(-c3nc4ccn5c(=O)[nH]nc5c4cc3-c3ccccc3)cc2)CCC1
# Method in brief: as §1
# [9] = compound: NCC(=O)Nc1ccc(-n2nc(C(F)(F)F)cc2-c2ccc3c(ccc4ccccc43)c2)cc1
# Method in brief: as §1
# entinostat = compound: Nc1ccccc1NC(=O)c1ccc(CNC(=O)OCc2cccnc2)cc1 [entinostat]
# Method in brief: as §1
# vorinostat = compound: O=C(CCCCCCC(=O)Nc1ccccc1)NO [vorinostat]
# Method in brief: as §1
# citarinostat = compound: O=C(CCCCCCNC(=O)c1cnc(N(c2ccccc2)c2ccccc2Cl)nc1)NO [citarinostat]
# Method in brief: as §1
# silmitasertib = compound: O=C(O)c1ccc2c(c1)nc(Nc1cccc(Cl)c1)c1ccncc12 [silmitasertib]
# Method in brief: as §1
# [10] = compound: O=C1NC(=O)C(c2cnc3ccccn23)=C1c1cn2c3c(cc(F)cc13)CN(C(=O)N1CCCCC1)CC2
# Method in brief: as §1
# [11] = compound: c1cc(OCCN2CCCCC2)cc(-c2n[nH]c3ccc(-c4nnc[nH]4)cc23)c1
# Method in brief: as §1
# Sequence of UniProt P42574 (P42574 whole entry, looked up): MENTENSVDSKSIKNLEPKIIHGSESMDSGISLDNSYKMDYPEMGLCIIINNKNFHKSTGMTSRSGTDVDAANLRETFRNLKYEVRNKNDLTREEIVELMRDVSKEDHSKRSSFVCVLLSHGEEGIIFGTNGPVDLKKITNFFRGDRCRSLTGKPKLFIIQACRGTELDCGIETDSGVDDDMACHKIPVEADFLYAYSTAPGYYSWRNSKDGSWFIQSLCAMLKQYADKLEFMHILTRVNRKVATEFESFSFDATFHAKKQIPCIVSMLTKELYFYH
# Sequence of UniProt Q99807 (Q99807 whole entry, looked up): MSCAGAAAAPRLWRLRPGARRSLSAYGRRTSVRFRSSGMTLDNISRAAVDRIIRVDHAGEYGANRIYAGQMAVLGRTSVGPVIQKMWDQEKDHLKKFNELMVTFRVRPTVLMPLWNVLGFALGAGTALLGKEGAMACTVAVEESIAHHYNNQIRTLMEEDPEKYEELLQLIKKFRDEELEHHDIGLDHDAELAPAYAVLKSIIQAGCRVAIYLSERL
# Sequence of UniProt Q00535 (Q00535 whole entry, looked up): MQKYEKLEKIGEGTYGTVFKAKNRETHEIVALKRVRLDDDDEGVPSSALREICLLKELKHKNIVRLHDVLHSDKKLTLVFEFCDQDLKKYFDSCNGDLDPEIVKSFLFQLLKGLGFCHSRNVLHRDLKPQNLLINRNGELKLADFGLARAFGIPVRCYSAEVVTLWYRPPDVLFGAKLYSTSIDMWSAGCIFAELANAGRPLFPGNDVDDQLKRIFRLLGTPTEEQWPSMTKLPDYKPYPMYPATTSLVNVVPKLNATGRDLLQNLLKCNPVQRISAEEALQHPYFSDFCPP
# Sequence of UniProt Q9Y5P4 (Q9Y5P4 whole entry, looked up): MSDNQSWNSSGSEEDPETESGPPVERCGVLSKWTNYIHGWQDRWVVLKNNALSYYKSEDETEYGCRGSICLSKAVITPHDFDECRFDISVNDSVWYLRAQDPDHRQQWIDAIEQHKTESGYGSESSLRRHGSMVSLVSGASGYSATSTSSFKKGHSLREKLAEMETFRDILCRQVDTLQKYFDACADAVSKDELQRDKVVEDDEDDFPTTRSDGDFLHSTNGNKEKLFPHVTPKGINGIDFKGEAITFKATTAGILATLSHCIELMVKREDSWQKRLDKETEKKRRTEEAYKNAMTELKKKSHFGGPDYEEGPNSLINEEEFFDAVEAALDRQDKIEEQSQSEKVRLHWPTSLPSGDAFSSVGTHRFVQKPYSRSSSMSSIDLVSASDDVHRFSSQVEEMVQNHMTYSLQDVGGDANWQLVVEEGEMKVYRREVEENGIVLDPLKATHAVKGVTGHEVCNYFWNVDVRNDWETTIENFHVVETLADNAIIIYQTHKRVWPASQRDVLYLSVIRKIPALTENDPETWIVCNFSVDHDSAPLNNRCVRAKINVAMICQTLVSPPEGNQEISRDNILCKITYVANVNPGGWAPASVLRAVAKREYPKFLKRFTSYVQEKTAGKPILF
# Sequence of UniProt Q9NZN8 (Q9NZN8 whole entry, looked up): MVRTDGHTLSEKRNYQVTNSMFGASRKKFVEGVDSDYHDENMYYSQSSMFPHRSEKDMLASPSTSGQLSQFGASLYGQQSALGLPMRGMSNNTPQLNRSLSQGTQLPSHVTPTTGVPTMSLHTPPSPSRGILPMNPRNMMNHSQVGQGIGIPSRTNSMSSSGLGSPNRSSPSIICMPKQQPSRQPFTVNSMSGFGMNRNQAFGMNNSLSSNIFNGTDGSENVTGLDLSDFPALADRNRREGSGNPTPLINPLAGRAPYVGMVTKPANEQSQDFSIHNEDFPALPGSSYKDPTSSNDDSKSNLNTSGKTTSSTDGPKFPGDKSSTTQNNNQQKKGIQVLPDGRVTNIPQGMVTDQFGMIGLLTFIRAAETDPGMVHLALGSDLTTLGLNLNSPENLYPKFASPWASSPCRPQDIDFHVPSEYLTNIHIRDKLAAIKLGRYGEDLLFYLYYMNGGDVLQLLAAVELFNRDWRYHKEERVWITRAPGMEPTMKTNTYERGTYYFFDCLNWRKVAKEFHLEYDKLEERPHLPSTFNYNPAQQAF
# Sequence of UniProt P20674 (P20674 whole entry, looked up): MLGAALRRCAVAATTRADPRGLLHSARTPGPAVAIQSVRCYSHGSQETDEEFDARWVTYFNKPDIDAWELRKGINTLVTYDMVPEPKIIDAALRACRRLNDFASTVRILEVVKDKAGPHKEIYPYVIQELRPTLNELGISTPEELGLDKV
# Sequence of UniProt P51946 (P51946 whole entry, looked up): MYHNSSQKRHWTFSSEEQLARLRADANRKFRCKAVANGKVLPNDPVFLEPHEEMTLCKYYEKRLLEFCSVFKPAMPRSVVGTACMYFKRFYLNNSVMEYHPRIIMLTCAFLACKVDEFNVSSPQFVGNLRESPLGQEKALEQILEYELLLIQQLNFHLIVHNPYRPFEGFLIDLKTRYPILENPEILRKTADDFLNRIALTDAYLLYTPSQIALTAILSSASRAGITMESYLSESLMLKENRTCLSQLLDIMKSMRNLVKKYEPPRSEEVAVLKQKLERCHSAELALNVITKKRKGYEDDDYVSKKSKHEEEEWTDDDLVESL
# Sequence of UniProt Q96GQ5 (Q96GQ5 whole entry, looked up): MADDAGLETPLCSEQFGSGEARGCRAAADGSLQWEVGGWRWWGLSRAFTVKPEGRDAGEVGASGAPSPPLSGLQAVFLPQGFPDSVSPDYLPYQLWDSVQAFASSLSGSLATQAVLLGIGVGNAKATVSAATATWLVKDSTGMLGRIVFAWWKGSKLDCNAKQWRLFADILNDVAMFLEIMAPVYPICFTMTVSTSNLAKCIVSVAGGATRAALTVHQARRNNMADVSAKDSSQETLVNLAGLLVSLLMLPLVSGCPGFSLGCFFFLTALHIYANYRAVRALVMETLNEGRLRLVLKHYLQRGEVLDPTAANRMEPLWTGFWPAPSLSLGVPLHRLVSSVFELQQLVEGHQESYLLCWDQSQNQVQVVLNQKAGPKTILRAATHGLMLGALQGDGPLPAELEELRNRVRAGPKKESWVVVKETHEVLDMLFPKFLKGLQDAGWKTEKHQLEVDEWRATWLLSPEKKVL
# Sequence of UniProt A6NHX0 (A6NHX0 whole entry, looked up): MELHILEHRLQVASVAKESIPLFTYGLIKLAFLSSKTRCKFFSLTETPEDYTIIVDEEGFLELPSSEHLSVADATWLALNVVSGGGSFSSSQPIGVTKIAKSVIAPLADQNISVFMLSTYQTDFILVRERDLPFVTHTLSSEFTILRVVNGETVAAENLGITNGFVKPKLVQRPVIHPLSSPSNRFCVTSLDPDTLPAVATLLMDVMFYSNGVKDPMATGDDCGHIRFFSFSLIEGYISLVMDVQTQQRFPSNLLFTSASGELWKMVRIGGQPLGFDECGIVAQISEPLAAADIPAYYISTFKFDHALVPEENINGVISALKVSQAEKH
# Sequence of UniProt Q16740 (Q16740 whole entry, looked up): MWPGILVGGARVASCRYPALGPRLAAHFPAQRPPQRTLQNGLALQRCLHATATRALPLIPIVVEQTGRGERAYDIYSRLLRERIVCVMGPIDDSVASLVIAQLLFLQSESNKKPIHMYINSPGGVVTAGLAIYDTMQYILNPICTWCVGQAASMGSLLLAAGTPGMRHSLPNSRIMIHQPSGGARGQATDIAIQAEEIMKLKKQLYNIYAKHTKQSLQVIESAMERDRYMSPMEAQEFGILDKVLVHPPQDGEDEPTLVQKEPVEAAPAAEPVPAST
# Sequence of UniProt Q99627 (Q99627 whole entry, looked up): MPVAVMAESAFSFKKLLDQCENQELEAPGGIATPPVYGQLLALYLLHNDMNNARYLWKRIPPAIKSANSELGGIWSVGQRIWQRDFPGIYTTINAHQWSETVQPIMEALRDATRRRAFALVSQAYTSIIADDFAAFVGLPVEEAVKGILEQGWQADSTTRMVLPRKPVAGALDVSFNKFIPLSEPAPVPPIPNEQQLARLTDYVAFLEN
# Sequence of UniProt Q00534 (Q00534 whole entry, looked up): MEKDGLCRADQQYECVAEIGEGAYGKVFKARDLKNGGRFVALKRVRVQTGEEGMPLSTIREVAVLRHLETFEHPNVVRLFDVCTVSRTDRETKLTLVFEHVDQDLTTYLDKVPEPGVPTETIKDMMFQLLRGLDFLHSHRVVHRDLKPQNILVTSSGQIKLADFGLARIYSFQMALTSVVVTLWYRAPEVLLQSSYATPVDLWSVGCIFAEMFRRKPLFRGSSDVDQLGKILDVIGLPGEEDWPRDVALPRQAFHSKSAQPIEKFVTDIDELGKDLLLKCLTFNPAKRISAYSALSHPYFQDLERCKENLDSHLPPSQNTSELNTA
# Sequence of UniProt O15182 (O15182 whole entry, looked up): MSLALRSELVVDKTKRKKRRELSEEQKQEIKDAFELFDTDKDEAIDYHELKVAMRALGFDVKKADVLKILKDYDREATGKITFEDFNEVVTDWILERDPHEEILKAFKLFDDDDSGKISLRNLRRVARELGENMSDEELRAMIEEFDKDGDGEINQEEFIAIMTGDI
# Sequence of UniProt Q8N4Q1 (Q8N4Q1 whole entry, looked up): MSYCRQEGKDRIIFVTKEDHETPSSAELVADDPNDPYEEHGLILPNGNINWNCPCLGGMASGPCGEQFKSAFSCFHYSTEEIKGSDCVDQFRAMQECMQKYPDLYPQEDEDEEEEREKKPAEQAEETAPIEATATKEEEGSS
Target,log2 fold change (bafetinib),log2 fold change [1],log2 fold change (nilotinib),log2 fold change [2],log2 fold change (dasatinib),log2 fold change [3],log2 fold change [4],log2 fold change [5],log2 fold change (tipifarnib),log2 fold change (mubritinib),log2 fold change [6],log2 fold change [7],log2 fold change [8],log2 fold change [9],log2 fold change (entinostat),log2 fold change (vorinostat),log2 fold change (citarinostat),log2 fold change (silmitasertib),log2 fold change [10],log2 fold change [11]
C16orf58 (UniProt Q96GQ5),-0.112,0.052,-0.036,0.029,-0.046,-0.01,0.084,0.012,0.003,0.021,-0.047,-0.05,-0.111,-0.08,0.001,0.026,0.034,0.032,-0.027,-0.017
CETN3 (UniProt O15182),-0.052,-0.249 (active),-0.051,0.04,0.068,-0.013,-0.026,-0.006,0.086,0.112,-0.016,-0.059,-0.031,-0.102,0.033,-0.126,-0.002,0.032,-0.1,-0.061
COX5A (UniProt P20674),-0.079,-0.003,0.067,-0.023,0.06,-0.067,0.109,0.422 (active),0.103,0.021,0.019,0.103,0.117,0.024,0.024,-0.078,-0.041,-0.055,-0.228,-0.046
COPS8 (UniProt Q99627),-0.021,0.025,0.018,-0.008,0.006,0.007,0.107,0.146,-0.017,0.025,0.02,0.038,-0.042,0.043,0.034,0.041,0.056,0.044,-0.077,0.018
CLPP (UniProt Q16740),0.025,-0.045,0.022,0.005,0.063,-0.016,0.115,0.02,0.003,0.004,0.044,-0.027,0.027,-0.008,0.029,-0.05,0.027,0.007,0.096,-0.031
CERT isoform 3 (UniProt Q9Y5P4),0.032,-0.08,0.193,-0.397 (active),0.019,-0.11,0.109,0.021,0.111,0.117,-0.323 (active),-0.103,-0.101,-0.045,-0.008,-0.025,0.065,0.034,0,-0.418 (active)
CHCHD4 isoform 2 (UniProt Q8N4Q1),0,0.764 (active),-0.054,-0.015,-0.121,-0.039,-0.185,-0.059,-0.208,0,0.335,0.06,-0.007,0.084,0.339,0.442,-0.013,0.038,0.123,0.027
CNOT2 (UniProt Q9NZN8),-0.002,0,0.048,-0.063,-0.035,0.01,-0.055,0.022,-0.063,0.054,-0.012,-0.014,-0.058,-0.087,-0.023,0.018,0.026,0.046,0.007,-0.058
CDK6 (UniProt Q00534),-0.017,-0.002,-0.021,-0.079,-0.01,0.081,-0.019,-0.033,-0.043,0.012,-0.004,-0.082,-0.017,-0.003,0.009,0.005,-0.006,0.131,0.146,0.017
CCNH (UniProt P51946),-0.064,-0.01,-0.008,0.113,0.023,-0.056,-0.005,0.005,0.051,0.08,-0.043,-0.009,0.024,-0.02,-0.006,-0.028,0.015,0.02,-0.083,-0.027
COASY isoform 2 (UniProt Q13057),-0.009,0.089,-0.19,0.001,-0.132,0.005,0.037,-0.062,-0.102,-0.196,0,0.004,-0.138,-0.004,0.018,0.063,0.054,0.042,-0.004,-0.01
CASTOR2 (UniProt A6NHX0),-0.063,0.019,0.011,0.02,-0.024,-0.039,-0.019,-0.032,-0.311,-0.032,0.076,0.113,-0.034,0.06,-0.072,0.056,0.04,-0.03,-0.005,0.076
COQ7 (UniProt Q99807),-0.168,-0.062,0.006,-0.103,-0.006,-0.033,0.055,0.095,0.029,0.055,-0.12,-0.009,-0.076,-0.007,0,-0.032,0.083,0.008,-0.002,0.015
CPT1A (UniProt P50416),0.171,0.006,0.058,0.021,-0.042,-0.107,-0.024,-0.036,0.187,-0.05,-0.068,-0.012,0.117,-0.001,-0.005,-0.017,0.053,0.037,-0.014,0.071
CASP3 (UniProt P42574),-0.031,-0.042,0.013,-0.012,0.002,-0.007,0.008,-0.022,-0.055,0.007,0.051,0.053,0.075,0.043,-0.029,0,-0.043,-0.057,0.018,-0.051
CDK5 (UniProt Q00535),-0.091,0.035,-0.055,-0.142,-0.078,-0.034,-0.033,-0.031,-0.054,-0.103,-0.045,-0.01,-0.065,-0.082,0.016,0.007,0.06,0.016,-0.1,-0.05

# Reference: the supplement of paper PMC10849652
